In the supplement of paper PMC12494721:
Where a name gives a salt, the structure may show the parent alone.

Tests used:
Details in all cases: 20 µM; incubation time: 27 h, anaerobic, 37 °C;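 for the amine columns active = adjusted P below 0.05 in both replicates with a change the same way and a mean fold change under 0.8 or over 1.25; inactive = the rest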
[1] = test system: Clostridium sporogenes DSM 1664; test: growth (OD595) fold change vs plate DMSO controls (fold change (ratio)); higher = more growth
Outline: (§1)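 After 27 h at 37 °C under anaerobic conditions, 96-well cultures in mGAM were shaken and read at 595 nm. The readings were blank-subtracted, corrected for compound background using 20 µM compound solutions in water, and converted to OD with a calibration factor of 5. Growth is defined as the fold change over the median of DMSO controls on each plate. Fold changes above 1.5 were set to NA, and each value is the mean of 2 biological replicates.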

Escherichia coli IAI1 [2] = test: as above
Outline: as §1

[3] = test system: Klebsiella aerogenes DSM 30053; test: as above
Outline: as §1

[4] = test system: Ruminococcus gnavus DSM 108212; test: as above
Outline: as §1

[5] = test system: Klebsiella aerogenes DSM 30053; test: fold change of Histamine concentration vs plate DMSO controls (fold change (ratio)); higher = more amine produced, active = hit call of the paper (significant change in both replicates, either direction)
Outline: (§2)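 Anaerobic mGAM cultures of four gut bacterial strains were grown at 37 °C for 27 h in 80 µL wells, starting at OD 0.1 before 1:1 dilution. Compounds were at 20 µM final (sweeteners 50 µM). Whole cultures were extracted with cold acetonitrile/methanol containing 0.1% formic acid and centrifuged. Amines were quantified by LC–triple-quadrupole MS (dynamic MRM) against external calibration curves and drift-corrected within batch. Each value is the fold change versus plate DMSO controls, averaged over 2 biological replicates.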

[6] = test system: Clostridium sporogenes DSM 1664; test: fold change of Tryptamine concentration vs plate DMSO controls (fold change (ratio)); higher = more amine produced, active = hit call of the paper (significant change in both replicates, either direction)
Outline: as §2

[7] = test system: Ruminococcus gnavus DSM 108212; test: as above
Outline: as §2

Escherichia coli IAI1 [8] = test: fold change of Putrescine concentration vs plate DMSO controls (fold change (ratio)); higher = more amine produced, active = hit call of the paper (significant change in both replicates, either direction)
Outline: as §2

[9] = test system: Klebsiella aerogenes DSM 30053; test: as above
Outline: as §2

Escherichia coli IAI1 [10] = test: fold change of Cadaverine concentration vs plate DMSO controls (fold change (ratio)); higher = more amine produced, active = hit call of the paper (significant change in both replicates, either direction)
Outline: as §2

[11] = test system: Klebsiella aerogenes DSM 30053; test: as above
Outline: as §2

[12] = test system: Ruminococcus gnavus DSM 108212; test: fold change of 2-Phenylethylamine concentration vs plate DMSO controls (fold change (ratio)); higher = more amine produced, active = hit call of the paper (significant change in both replicates, either direction)
Outline: as §2

SMILES | growth [1] | growth (Escherichia coli IAI1 [2]) | growth [3] | growth [4] | fold change of Histamine concentration [5] | fold change of Tryptamine concentration [6] | fold change of Tryptamine concentration [7] | fold change of Putrescine concentration (Escherichia coli IAI1 [8]) | fold change of Putrescine concentration [9] | fold change of Cadaverine concentration (Escherichia coli IAI1 [10]) | fold change of Cadaverine concentration [11] | fold change of 2-Phenylethylamine concentration [12]
O=c1[nH]c2ccccc2n1C1CCN(CCCC(c2ccc(F)cc2)c2ccc(F)cc2)CC1 [Pimozide] | 1.41 | 0.978 | 0.99 | 1.25 | 1.01 (inactive) | 0.938 (inactive) | 0.846 (inactive) | 0.979 (inactive) | 1.01 (inactive) | 0.964 (inactive) | 0.995 (inactive) | 0.898 (inactive)
CNCC(O)c1ccc(O)cc1 (centres undefined) [Synephrine] | 1.04 | 1.09 | 1.01 | 0.887 | 1.02 (inactive) | 0.997 (inactive) | 1.05 (inactive) | 1.11 (inactive) | 0.982 (inactive) | 0.997 (inactive) | 0.989 (inactive) | 1.09 (inactive)
COc1ncc(F)c2nc(S(=O)(=O)Nc3c(F)cccc3F)nn12 | 1.08 | 0.984 | 1.08 | 1.15 | 0.874 (inactive) | 1.04 (inactive) | 0.984 (inactive) | 1.01 (inactive) | 0.997 (inactive) | 0.998 (inactive) | 1.03 (inactive) | 0.993 (inactive)
C[N+](C)(C)CCCCCCCCCC[N+](C)(C)C [Decamethonium bromide] | 0.947 | 0.999 | 1 | 1.01 | 0.907 (inactive) | 1.13 (inactive) | 1.13 (inactive) | 0.923 (inactive) | 0.933 (inactive) | 0.877 (inactive) | 1.08 (inactive) | 1.11 (inactive)
c1ccc2c(c1)-c1cccc3cccc-2c13 [Fluoranthene] | 0.942 | 0.967 | 0.964 | 1.01 | 1.04 (inactive) | 1.01 (inactive) | 1.02 (inactive) | 0.995 (inactive) | 1.01 (inactive) | 1.01 (inactive) | 0.976 (inactive) | 1.04 (inactive)
CC(C)C[C@H]1C(=O)N2CCC[C@H]2[C@]2(O)O[C@](NC(=O)[C@@H]3C=C4c5cccc6[nH]c(Br)c(c56)C[C@H]4N(C)C3)(C(C)C)C(=O)N12 [Bromocryptine mesylate] | 1.19 | 1.05 | 1.11 | 1.06 | 0.914 (inactive) | 0.868 (inactive) | 1.03 (inactive) | 1.03 (inactive) | 0.98 (inactive) | 1.04 (inactive) | 1.01 (inactive) | 1 (inactive)
O=P(Oc1ccccc1)(Oc1ccccc1)Oc1ccccc1 [Triphenyl PO4] | 0.98 | 1.03 | 1.02 | 1.04 | 0.998 (inactive) | 1.16 (inactive) | 0.971 (inactive) | 1.01 (inactive) | 0.842 (inactive) | 0.993 (inactive) | 1.14 (inactive) | 0.995 (inactive)
C1=Cc2cccc3cccc1c23 [Acenaphthylene] | 0.849 | 1.03 | 0.96 | 1.15 | 1.02 (inactive) | 0.962 (inactive) | 0.991 (inactive) | 1.02 (inactive) | 1 (inactive) | 1.02 (inactive) | 0.985 (inactive) | 0.996 (inactive)
CC(C)(C)NCC(O)c1ccccc1Cl (centres undefined) [Tulobuterol hydrochloride] | 1.21 | 1.07 | 1 | 0.927 | 1.04 (inactive) | 1.08 (inactive) | 0.664 (inactive) | 1.07 (inactive) | 1.01 (inactive) | 0.968 (inactive) | 0.99 (inactive) | 0.653 (inactive)
CC(=O)NC1CCSC1=O (centres undefined) [Citiolone] | 1.15 | 0.993 | 1.07 | 1 | 0.819 (inactive) | 1.05 (inactive) | 1.17 (inactive) | 1.02 (inactive) | 0.93 (inactive) | 0.99 (inactive) | 1.06 (inactive) | 1.31 (inactive)
CN[C@@H]1[C@@H](O)[C@@H](O[C@@H]2[C@@H](O)[C@H](O[C@H]3O[C@H](CN)CC[C@H]3N)[C@@H](N)C[C@H]2N)OC[C@]1(C)O.CN[C@@H]1[C@@H](O)[C@@H](O[C@@H]2[C@@H](O)[C@H](O[C@H]3O[C@H]([C@@H](C)N)CC[C@H]3N)[C@@H](N)C[C@H]2N)OC[C@]1(C)O.CN[C@@H]1[C@@H](O)[C@@H](O[C@@H]2[C@@H](O)[C@H](O[C@H]3O[C@H]([C@@H](C)NC)CC[C@H]3N)[C@@H](N)C[C@H]2N)OC[C@]1(C)O [Gentamicine sulfate] | 1.12 | 1.03 | 0.994 | 1.16 | 0.948 (inactive) | 0.703 (inactive) | 1.08 (inactive) | 1.02 (inactive) | 1.02 (inactive) | 1.02 (inactive) | 1.05 (inactive) | 1.16 (inactive)
O=C(NC(=O)c1c(F)cccc1F)Nc1ccc(Cl)cc1 | 1.04 | 0.979 | 1.02 | 0.975 | 1.01 (inactive) | 0.919 (inactive) | 0.999 (inactive) | 0.982 (inactive) | 1.05 (inactive) | 1.01 (inactive) | 1.03 (inactive) | 0.98 (inactive)
C[C@]12C=CC(=O)C=C1CC[C@@H]1[C@@H]2CC[C@@]2(C)[C@H]1CC[C@]2(C)O [Methandrostenolone] | 1.01 | 0.989 | 1 | 0.931 | 0.999 (inactive) | 0.98 (inactive) | 1.03 (inactive) | 1.01 (inactive) | 0.995 (inactive) | 1.01 (inactive) | 0.991 (inactive) | 1.02 (inactive)
O=C1c2ccccc2C(=O)N1SC(Cl)(Cl)Cl | 1.06 | 1 | 0.997 | 0.937 | 1 (inactive) | 0.983 (inactive) | 0.999 (inactive) | 1.05 (inactive) | 1 (inactive) | 0.969 (inactive) | 0.988 (inactive) | 0.999 (inactive)
CCC(C)(C)C(=O)OC1=C(c2ccc(Cl)cc2Cl)C(=O)OC12CCCCC2 | 1.09 | 1.08 | 1.01 | 1.05 | 0.967 (inactive) | 1.05 (inactive) | 1.03 (inactive) | 1.02 (inactive) | 0.996 (inactive) | 0.997 (inactive) | 1.03 (inactive) | 1.05 (inactive)
CC1(C)[C@H](/C=C(\Cl)C(F)(F)F)[C@@H]1C(=O)OC(C#N)c1cccc(Oc2ccccc2)c1 (some centres undefined) | 0.953 | 0.991 | 0.981 | 0.999 | 0.987 (inactive) | 0.918 (inactive) | 1.03 (inactive) | 0.976 (inactive) | 0.987 (inactive) | 1.02 (inactive) | 0.995 (inactive) | 1.08 (inactive)
Cc1cc(C(C#N)c2ccc(Cl)cc2)c(Cl)cc1NC(=O)c1cc(I)cc(I)c1O (centres undefined) [Closantel] | 0.0125 | 1.08 | 1.03 | 0.185 | 0.981 (inactive) | 0.0178 (active) | 0.121 (active) | 1.19 (inactive) | 0.984 (inactive) | 1.32 (active) | 1.05 (inactive) | 0.13 (active)
NC(=O)C[S+]([O-])C(c1ccccc1)c1ccccc1 (centres undefined) [Modafinil] | 0.82 | 0.705 | 0.712 | 0.795 | 0.949 (inactive) | 1.1 (inactive) | 1.03 (inactive) | 1.01 (inactive) | 0.987 (inactive) | 0.99 (inactive) | 1 (inactive) | 1.06 (inactive)
CCOc1ccc(C(C)(C)COCc2cccc(Oc3ccccc3)c2)cc1 | 1.14 | 1.03 | 1.01 | 1.13 | 0.97 (inactive) | 1.03 (inactive) | 1.05 (inactive) | 1.01 (inactive) | 0.984 (inactive) | 0.969 (inactive) | 1.05 (inactive) | 1.05 (inactive)
N#Cc1c[nH]cc1-c1cccc2c1OC(F)(F)O2 | 0.873 | 0.959 | 0.984 | 1.17 | 1.01 (inactive) | 1.03 (inactive) | 0.939 (inactive) | 0.993 (inactive) | 0.977 (inactive) | 1.08 (inactive) | 0.981 (inactive) | 0.972 (inactive)
O=C(O)C(F)(F)C(F)(F)C(F)(F)C(F)(F)C(F)(F)C(F)(F)F [PFHpA (Perfluoroheptanoic acid)] | 0.939 | 1.01 | 0.994 | 0.995 | 0.997 (inactive) | 1.06 (inactive) | 0.979 (inactive) | 1.03 (inactive) | 1.02 (inactive) | 1.04 (inactive) | 1 (inactive) | 0.98 (inactive)
O=C1C2CC=CCC2C(=O)N1SC(Cl)(Cl)Cl (centres undefined) | 0.923 | 1.04 | 0.972 | 0.931 | 1.02 (inactive) | 1.04 (inactive) | 1.04 (inactive) | 1 (inactive) | 0.956 (inactive) | 0.806 (inactive) | 0.999 (inactive) | 1.05 (inactive)
